Compound activity: PubChem BioAssay, National Center for Advancing Translational Sciences (NCATS)
ATXN2 expr inh: reduces ATXN2 reporter expression in HEK-293 cells | HEK-293 ATXN2-luciferase reporter, luminescence, 24 h | Potency, µM (top dose mostly 57 µM), for the others: at the highest dose activity change, negative = inhibition, actives largely listed as inhibitors | 0.72% of 360,000 active; further: potency means the concentration at half of the fitted maximal effect; on the % scale 0 is the no-effect control and ±100 the full control effect; nearly all actives have a fitted effect of over 55% in size
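ATXN2-luciferase reporter cells (luciferase flanked by upstream and downstream ATXN2 gene portions) were treated 24 h at 37 °C with compounds at up to 57 uM. SteadyGlo luminescence gave expression; GF-AFC fluorescence gave viability.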
ATXN viability: reduces viability in counter-screen for ATXN expression inhibitors; S2 cells (HEK-293 line with an ATXN2-luciferase reporter) viability, CellTiter-Fluor protease fluorescence, 24 h; Potency, µM (series often up to 56.7 µM), usual class: cytotoxic; 0.49% of 400,000 active; AID 651635; further: potency means the concentration at half of the fitted maximal effect; nearly all actives have a fitted effect of over 40% in size
D3 antag: blocks the human D3 dopamine receptor | AID 652054 | max response, negative = inhibition, % | D3R cells, DiscoveRx beta-arrestin luminescence, antagonist mode; hits give low values | 2.5% of 360,000 active; in the data active means max response below about -50%; inconclusive means no clear call, values can overlap the other calls; further: on the % scale 0 is the no-effect control and ±100 the full control effect
Target sequence (P35462 whole entry, looked up): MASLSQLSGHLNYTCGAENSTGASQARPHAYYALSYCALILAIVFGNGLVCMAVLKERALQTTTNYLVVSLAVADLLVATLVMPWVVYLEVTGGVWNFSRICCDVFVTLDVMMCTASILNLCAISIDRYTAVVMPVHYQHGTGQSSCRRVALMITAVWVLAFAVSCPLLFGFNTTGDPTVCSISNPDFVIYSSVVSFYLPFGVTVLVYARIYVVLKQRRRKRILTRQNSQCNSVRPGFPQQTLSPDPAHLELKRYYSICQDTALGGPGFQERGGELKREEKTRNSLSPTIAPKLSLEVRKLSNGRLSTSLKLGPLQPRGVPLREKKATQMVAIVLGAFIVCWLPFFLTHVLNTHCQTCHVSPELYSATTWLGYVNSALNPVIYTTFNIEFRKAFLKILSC
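Cells expressing the human receptor were seeded at 1500 cells/well, incubated overnight at 37 degrees C in 5% CO2, then exposed to library compounds with dopamine controls for 90 minutes at 37 degrees C before luminescent detection.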
HepG2 tox: HepG2 cytotoxicity, counter-screen for TGF-b inhibitors; HepG2 CAGA-GFP viability, ATP luminescence, 18 h; AID 588856; Potency, µM (series often up to 46.1 µM), inactives show at the highest dose activity change, negative = cytotoxicity, hits mostly cytotoxic; 0.76% of 410,000 active; further: potency means the concentration at half of the fitted maximal effect
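CellTiter-Glo luminescence gave cytotoxicity after 18 hours at 37 degrees C. The cells were HepG2 CAGA-GFP in 1% FBS DMEM, stimulated with 500 pg/mL TGF-beta after compound addition. %Activity was normalised to no-cell wells (complete cell-killing) and DMSO (no toxicity), and curves were fitted and classified.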
TGFb inhibitor: inhibitors of TGF-b signaling. HepG2 CAGA-GFP TGF-b/SMAD3 reporter, GFP fluorescence, 18 h; TGF-beta stimulated, 500 pg/mL final. 1.2% of 410,000 active. Potency, µM (top dose mostly 46.1 µM), without a hit: top-dose activity, negative = inhibition, most hits filed as inhibitors; further: potency means the concentration at half of the fitted maximal effect; on the % scale 0 is the no-effect control and ±100 the full control effect; nearly all actives have a fitted effect of over 65% in size
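TGF-beta reporter screen: HEPG2 CAGA-GFP, 1% FBS, 500 pg/mL TGF-beta final, 18 h; per-cell GFP summed per well; curves fitted and categorized by class.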
DRD3 agonist: activates the human D3 dopamine receptor; D3R DiscoveRx beta-arrestin cells, luminescence, 90 min; max activation, %; P35462; 0.58% of 410,000 active; in the data active means max activation above about 30%; further: 0% is about no effect
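Agonist mode: compounds and dopamine controls were applied to plated cells for 90 min at 37 degrees C after an overnight attachment at 1500 cells/well. Luminescent read-out followed 30 - 60 minutes at room temperature with DiscoveRx detection reagent.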
* marks the source's active call; other numbers are inactive results; i = inactive; ? = inconclusive; nt = no result given. Hits are enriched below; roughly 4.8% of the tested compounds scored in any of these assays. Unless noted, the call rests on the fitted dose curve; in most records, active means well fitted curve in the direction sought with a large enough effect; inconclusive means small, poorly fitted or top-dose-only effect, or another doubt; inactive means no such curve, though single readings can be large; an effect the other way counts as inactive or inconclusive.

SMILES | ATXN2 expr inh | ATXN viability | D3 antag | HepG2 tox | TGFb inhibitor | DRD3 agonist
CCOc1cc(CN2CCCC(C(=O)c3cccc(C(F)(F)F)c3)C2)ccc1O (configuration not stated) | -27% | i | -70* | -22% | 1% | -16
Cc1ccc(-c2nc3ccc(Cl)cn3c2Cc2ccccc2C(F)(F)F)cc1 | 57% | i | 8 | -3% | ? | 5
C[C@]12CC[C@@H]3c4ccc(O)cc4C[C@@H](CCCCCCCCCS(=O)CCCC(F)(F)C(F)(F)F)[C@H]3[C@H]1CC[C@H]2O (some centres not stated) | -7% | nt | nt | nt | nt | nt
Cc1ccc2[nH]c3nc(SCCN4CCOCC4)nnc3c2c1 | 8% | i | -57* | 2% | -2% | -3
Cc1ccc(S(=O)(=O)N(CC(O)Cn2c3ccccc3c3ccccc32)c2cccc(C(=O)NCCO)c2)cc1 (configuration not stated) | ? | nt | nt | 16µM* | 13µM* | 0
CCOC(=O)c1ccc(NC(=O)COCc2cc(-c3ccc4c(c3)OCO4)on2)cc1 | nt | nt | nt | 5% | 12% | 1
NCCCn1c(C(=O)c2ccc(Cl)cc2)c2ccc([N+](=O)[O-])cc2[n+]1[O-] | ? | ? | 21 | -32% | 10µM* | -2
CCc1ccc(NC(=O)CCNS(=O)(=O)c2cccc3nonc23)cc1 | 1% | i | -63* | -20% | 1% | -16
COc1ccc(OC)c2sc(N(CCN(C)C)C(=O)/C=C/c3cccs3)nc12 | ? | nt | -20 | 16µM* | ? | -20
COc1ccc(C(=O)N2CCN(c3nc4c(C)c(Cl)ccc4s3)CC2)c(OC)c1 | -10% | i | nt | 11µM* | ? | 34*
CCCN(CCC)C(=O)Cn1c(=O)n(-c2ccc(CC)cc2)c(=O)c2c3c(sc21)CCC3 | 2% | i | nt | -2% | -7% | -13
Cc1ccc(/C=C/C(=O)N2CCC(c3nc4ccccc4o3)CC2)cc1 | nt | nt | nt | -17% | 0% | -3
COc1cccc(NC(=O)Cn2c(=O)n(CCCCC(=O)NCc3ccc4c(c3)OCO4)c(=O)c3ccccc32)c1 | -18% | i | nt | -49% | -5% | 11
CC(=O)c1cccc(NC(=O)c2cccc3c(-c4cccc(C(N)=O)c4)coc23)c1 | 32µM* | ? | 190 | -5% | -5% | 7
COc1ccccc1N1CCN(CC(=O)N2CCCC2)CC1 | -32% | i | -14 | -36% | -18% | -9
COC(=O)c1cc(OC)c(OC)cc1NC(=S)Nc1cccc(Cl)c1 | 2% | i | -66* | 3% | -18% | -9
Cc1ccc(NS(=O)(=O)c2ccc(-c3cnc(C4CC4)o3)cc2)cc1N(C)C | ? | i | nt | -32% | 10µM* | -15
Cc1ccc(OCC(=O)Nc2ccc3nc(SCC(=O)N(C)c4ccccc4)sc3c2)cc1 | ? | ? | nt | -12% | -16% | 4
NC(=O)c1oc2ccccc2c1NC(=O)c1ccc(F)cc1 | -6% | i | -8 | 31% | -19% | -8
O=C(CN1CCOCC1)Nc1ccc(S(=O)(=O)N2CCCCCC2)cc1 | 2% | i | 4 | -5% | -1% | 31*
O=C(O)[C@@H](c1ccc(OCc2ccc3ccccc3n2)cc1)C1CCCC1 | 28% | nt | nt | nt | nt | nt
O=C(c1ccc([N+](=O)[O-])cc1[N+](=O)[O-])N1CCCC1 | -9% | i | 1 | 3% | 2% | 1
O=[N+]([O-])c1ccc(Sc2cccc3cccnc23)c([N+](=O)[O-])c1 | ? | 6.3µM* | -55* | -105% | 4µM* | -13
COc1ccc(-c2csc(N(CCCN(C)C)C(=O)c3ccccc3F)n2)cc1 | nt | i | ? | -49% | ? | -19
OCCN1CCN(Cc2ccc3c(c2)CN(Cc2ccc4ccccc4c2)CCO3)CC1 | nt | i | nt | nt | nt | nt
SMILES | ATXN2 expr inh | ATXN viability | D3 antag | HepG2 tox | TGFb inhibitor | DRD3 agonist
CCc1nc2ccc(C(=O)N3CCN(c4ccccc4)CC3)cc2nc1CC | -11% | i | 3 | 4% | ? | 7
CC(C)(C)c1ccc(C(=O)CCCCl)cc1 | 59% | i | nt | nt | nt | nt
O=C(NCc1nnc(SCc2ccc(F)cc2)n1-c1ccccc1)C12CC3CC(CC(C3)C1)C2 | -29% | ? | -51* | 1% | ? | 0
CCN(CC)c1ccc(/C=N/N2CCN(Cc3ccccc3Cl)CC2)c(O)c1 | 13% | i | 22 | -4% | 2% | -15
CC(C)(C)Cc1c(-c2ccc(Br)cc2)nc2ccc(Br)cn12 | -28% | ? | 0 | -33% | 16µM* | -6
CCOc1cc(CNc2ccc(N3CCOCC3)cc2)cc(Br)c1OCC | -30% | i | 16 | -23% | 0% | 37*
COc1ccc(-n2cnnc2SCC(=O)Nc2cc(C(C)(C)C)nn2-c2ccccc2)cc1 | -9% | i | -56* | -7% | 1% | 10
CC(=O)Nc1ccc(CN2CCC2(C)C(=O)NC2CCN(Cc3ccccc3)CC2)cc1 (configuration not stated) | -8% | i | 6 | 1% | 5% | -2
O=C(c1ccc2c(c1)OCO2)C1CCCN(C2CCN(CCc3ccccc3)CC2)C1 (configuration not stated) | -37% | i | -84* | -32% | -25% | -26
CC1CCN(CCOc2ccccc2-c2ccccc2)CC1 | -15% | i | ? | -12% | -25% | -30
COc1cccc(-c2cc(NC=O)c3ncc(-c4cc(OC)c(OC)c(OC)c4)n3c2)c1 | -29% | ? | 1 | -9% | ? | 3
COCCCNCCOCCOc1ccc(C)cc1Br | -6% | i | ? | -12% | 0% | -26
CS(=O)(=O)N1CCc2cc(C(=O)Nc3ccc(Cl)cc3)ccc21 | 39% | ? | ? | -11% | 6% | 94*
C[N+]1(CC(=O)c2ccc3c(c2)CCCC3)CCOCC1 | nt | nt | nt | -12% | 2% | nt
CC(=O)Nc1sc2c(c1-c1nc3ccccc3s1)CNC2 | 22µM* | nt | nt | nt | nt | nt
CCOC(=O)C1(Cc2ccccc2)CCN(Cc2cnn(CC)c2)CC1 | 0% | i | -16 | -5% | 6% | -15
CCCc1cc(NCc2ccccn2)n2nc(C)c(-c3ccccc3)c2n1 | 10µM* | ? | -27 | -41% | ? | 3
Cc1ccc(NC(=O)COC(=O)c2ccc3c(c2)OCCO3)cc1S(=O)(=O)N1CCOCC1 | -4% | i | 4 | 4% | -6% | -3
COC(=O)c1ccccc1-c1cc(C)cc2c1OC(CNC(=O)C1CCCO1)C2 (configuration not stated) | nt | i | nt | nt | nt | nt
CC(Oc1ccc(F)cc1)C(=O)N1CCC(c2nc3ccccc3s2)CC1 (configuration not stated) | ? | ? | nt | 13µM* | ? | 4
CCOc1ccc(NC(=O)Nc2cc(OCC(F)(F)F)cc(OCC(F)(F)F)c2)cc1 | -16% | i | 0 | -16% | -16% | 4
O=C(Nc1ccccc1)c1ccc(Nc2c([N+](=O)[O-])cc([N+](=O)[O-])c3ccccc23)cc1 | -22% | i | -68* | -3% | 0% | -13
